Results on 18 compounds are retold here after PubChem BioAssay.

A number with no mark means an inactive call. For part of these data: Entries with a potency or affinity are not part of this list. Activity calls are given as the source filed them. Unless noted, the rule behind the calls is not given here.

The inhibition is the relative decrease from the control value, in per cent.

Assay [1] is described as follows: antimalarial activity against Dd2 strain (AID 2302;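 active = growth inhibition above 50% at the single 2 µM test dose, taken to imply half-maximal potency below 2 µM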;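 note: 0% = DMSO untreated growth and 100% = chloroquine plus artemisinin killed control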). Conditions: P. falciparum Dd2 in RBCs, LDH growth readout, 72 h; at 2 µM; hits give high values.
A short description of assay [2]: human hepatoma cell viability loss – ATP luminescence, cytotoxicity control for P. falciparum antimalarial project, primary screen (AID 2303;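 active = inhibition above 50%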;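 note: 0% = DMSO wells and 100% = digitonin-killed cells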). The settings on record: HepG2 viability, 24-48 h, at 10 µM, hits give high values.
Assay [3] concerns the target L-lactate dehydrogenase (Plasmodium falciparum (isolate CDC / Honduras)) (UniProt Q27743). Put plainly: PfLDH activity inhibition – cell lysate, 3D7 strain, counter-screen for P. falciparum growth inhibition project (AID 2304).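 Note: 0% = vehicle and 100% = reference inhibitor.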 The settings on record: P. falciparum 3D7 crude extract, LDH APAD/NBT absorbance; at 2 µM; hits give high values.
Assay [4] in a line: inhibition of 3D7 malaria parasite growth – strain 3D7 (AID 2306).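 Note: 0% = DMSO wells and 100% = chloroquine plus artemisinin control wells.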 The settings on record: P. falciparum 3D7 erythrocytic growth, LDH absorbance, 72 h; at 2 µM; hits give high values.
The target in assay [5] is Calcium-dependent protein kinase 1 (Plasmodium falciparum (isolate 3D7)) (UniProt P62344). Kind of assay: PfCDPK1 kinase inhibitors, biochemical, TCAMS library (AID 1159585; cut-off not given, nearly all actives have IC50 up to about 0.98 µM;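 note: inhibitors leave more ATP so luminescence rises with inhibition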). Conditions: recombinant PfCDPK1, Kinase-Glo ATP depletion luminescence.
In assay [6] the target is Plasmodium falciparum protein kinase 6 (PK6, PF3D7_1337100) (UniProt Q8IDW1). Put plainly: PfPK6 kinase inhibitors, biochemical, TCAMS library (AID 1159586). The settings on record: recombinant PfPK6, Kinase-Glo ATP depletion luminescence. A general note: Kinase-Glo reads ATP consumption through a luciferase reaction.
The target in assay [7] is Protein kinase 7 (PK7), Plasmodium falciparum 3D7 (PF3D7_0213400) (UniProt Q7YTF7). Kind of assay: inhibition of Plasmodium PK7 catalytic activity – biochemical, TCAMS antimalarial set, Kinase-Glo luminescence (AID 1159587). Conditions: recombinant PfPK7, Kinase-Glo ATP depletion luminescence.
Assay [8] addresses Calcium-dependent protein kinase 4 (Plasmodium falciparum (isolate 3D7)) (UniProt Q8IBS5). Kind of assay: PfCDPK4 kinase inhibitors, biochemical, TCAMS library (AID 1159588; cut-off not given, nearly all actives have IC50 up to about 0.91 µM). Conditions: recombinant PfCDPK4, Kinase-Glo ATP depletion luminescence.

Calcium-dependent protein kinase 1 (Plasmodium falciparum (isolate 3D7)), sequence (P62344 whole entry, looked up): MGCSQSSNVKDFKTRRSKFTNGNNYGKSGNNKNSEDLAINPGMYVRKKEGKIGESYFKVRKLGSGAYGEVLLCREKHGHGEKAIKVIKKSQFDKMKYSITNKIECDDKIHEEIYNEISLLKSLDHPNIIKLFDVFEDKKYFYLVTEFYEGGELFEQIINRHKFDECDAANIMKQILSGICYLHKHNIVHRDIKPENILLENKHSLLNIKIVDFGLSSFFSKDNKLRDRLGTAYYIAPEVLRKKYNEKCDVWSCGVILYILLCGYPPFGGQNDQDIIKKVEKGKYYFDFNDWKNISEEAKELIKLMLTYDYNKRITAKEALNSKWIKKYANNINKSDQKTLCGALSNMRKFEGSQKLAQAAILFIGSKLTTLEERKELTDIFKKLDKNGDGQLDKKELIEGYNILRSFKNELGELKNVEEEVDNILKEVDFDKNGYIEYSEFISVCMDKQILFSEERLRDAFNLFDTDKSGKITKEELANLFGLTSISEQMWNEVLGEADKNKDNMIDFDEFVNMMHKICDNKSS
Calcium-dependent protein kinase 4 (Plasmodium falciparum (isolate 3D7)), sequence (Q8IBS5 whole entry, looked up): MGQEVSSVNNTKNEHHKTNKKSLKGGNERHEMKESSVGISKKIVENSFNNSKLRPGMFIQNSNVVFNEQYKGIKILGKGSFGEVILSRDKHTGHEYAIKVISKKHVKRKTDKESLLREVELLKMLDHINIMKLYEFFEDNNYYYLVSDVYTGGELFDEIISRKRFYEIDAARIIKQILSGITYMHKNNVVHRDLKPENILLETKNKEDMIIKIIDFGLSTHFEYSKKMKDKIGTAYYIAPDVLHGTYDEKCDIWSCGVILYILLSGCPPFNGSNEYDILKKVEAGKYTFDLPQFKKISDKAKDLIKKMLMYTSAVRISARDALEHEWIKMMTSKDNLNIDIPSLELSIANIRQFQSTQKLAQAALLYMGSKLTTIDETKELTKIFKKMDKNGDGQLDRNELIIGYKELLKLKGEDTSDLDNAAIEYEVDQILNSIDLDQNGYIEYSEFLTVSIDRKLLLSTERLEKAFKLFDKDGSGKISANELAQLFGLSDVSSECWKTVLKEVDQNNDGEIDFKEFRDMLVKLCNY
Protein kinase 7 (PK7), Plasmodium falciparum 3D7 (PF3D7_0213400), sequence (Q7YTF7 1-343): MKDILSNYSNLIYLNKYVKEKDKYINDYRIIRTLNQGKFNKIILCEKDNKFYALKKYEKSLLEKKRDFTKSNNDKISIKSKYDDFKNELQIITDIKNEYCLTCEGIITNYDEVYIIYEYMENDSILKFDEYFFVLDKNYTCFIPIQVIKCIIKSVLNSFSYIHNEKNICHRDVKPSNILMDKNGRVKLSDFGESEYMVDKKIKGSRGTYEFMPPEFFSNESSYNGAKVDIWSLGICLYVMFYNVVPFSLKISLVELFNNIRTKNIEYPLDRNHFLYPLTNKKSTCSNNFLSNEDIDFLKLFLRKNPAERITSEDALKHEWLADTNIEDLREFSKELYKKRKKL
Plasmodium falciparum protein kinase 6 (PK6, PF3D7_1337100), sequence (Q8IDW1 1-305): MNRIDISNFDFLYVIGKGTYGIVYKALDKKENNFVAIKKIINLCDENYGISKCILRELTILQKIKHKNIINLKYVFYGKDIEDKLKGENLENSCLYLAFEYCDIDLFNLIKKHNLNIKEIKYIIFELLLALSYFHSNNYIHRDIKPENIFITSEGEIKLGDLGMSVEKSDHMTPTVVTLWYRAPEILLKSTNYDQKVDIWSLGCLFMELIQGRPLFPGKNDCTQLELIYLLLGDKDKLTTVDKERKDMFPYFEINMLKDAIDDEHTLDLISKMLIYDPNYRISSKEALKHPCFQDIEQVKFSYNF
L-lactate dehydrogenase (Plasmodium falciparum (isolate CDC / Honduras)), sequence (Q27743 whole entry, looked up): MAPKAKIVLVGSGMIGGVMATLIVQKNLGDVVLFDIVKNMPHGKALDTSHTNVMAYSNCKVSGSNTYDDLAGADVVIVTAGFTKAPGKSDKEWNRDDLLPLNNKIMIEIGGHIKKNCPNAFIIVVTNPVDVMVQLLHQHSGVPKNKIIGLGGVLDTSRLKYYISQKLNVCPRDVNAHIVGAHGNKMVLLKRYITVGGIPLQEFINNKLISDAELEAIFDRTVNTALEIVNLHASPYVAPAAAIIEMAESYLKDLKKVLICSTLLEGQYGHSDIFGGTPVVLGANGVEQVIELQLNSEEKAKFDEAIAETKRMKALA

In the case of `Cc1cccc2[nH]c(-c3ccc(-c4ccc(CNCc5ccccc5)cc4)cc3)nc12`, the growth inhibition was 90% (active) in assay [1] and 99% (active) in assay [4]. Besides, the inhibition in assay [2] was 5%; in assay [3], -2%. The result in assay [5], in assay [6], in assay [7] and in assay [8] was inactive.

For the compound `Cc1cc2nc(-c3ccc(C(=O)NCCCc4ccccc4)cc3)[nH]c2cc1C`, the growth inhibition in assay [1] was 5%; in assay [4], 91% (active). The results for the inhibition in assay [2] and in assay [3] were 7% and -2%, respectively. In addition, the result in assay [5], in assay [6], in assay [7] and in assay [8] was inactive.

With `c1ccc(-c2cccc(-c3ccccn3)n2)nc1`, the growth inhibition is 99% (active) in assay [1] and 98% (active) in assay [4]. Moreover, the inhibition was 45% in assay [2] and -1% in assay [3]. In addition, the outcome in assay [5], in assay [6], in assay [7] and in assay [8] was inactive.

Regarding `c1ccc2cc3c(NCCN4CCOCC4)ccnc3cc2c1`, the growth inhibition in assay [1] is 98% (active); in assay [4] it was 99% (active). In addition, the inhibition in assay [2] and in assay [3] was -1% throughout. In addition, the outcome in assay [5], in assay [6], in assay [7] and in assay [8] was inactive.

Take `O=C(Nc1ccc(-c2nc3ccccc3[nH]2)cc1)c1cccc([N+](=O)[O-])c1`: the growth inhibition in assay [1] was 56% (active); in assay [4] it was 101% (active). In addition, the values for the inhibition in assay [2] and in assay [3] were 45% and -3%, respectively. Besides, the outcome in assay [5], in assay [6], in assay [7] and in assay [8] was inactive.

In the case of `CCCn1c(Sc2ccc(C#N)c([N+](=O)[O-])c2)nnc1-c1ccc(N(C)C)cc1`, the growth inhibition in assay [1] was 98% (active); in assay [4], 97% (active). Besides, the inhibition in assay [2] was 18%; in assay [3], 7%. For the same compound, the outcome in assay [5], in assay [6], in assay [7] and in assay [8] was inactive.

Turning to `C[C@@H](N=C(Nc1ccc(C#N)cc1O)Nc1ccccc1Cl)c1ccc(Br)cc1`, the growth inhibition in assay [1] was 70% (active); in assay [4], 98% (active). Also, the inhibition was 33% in assay [2] and 0% in assay [3]. Moreover, the result in assay [5], in assay [6], in assay [7] and in assay [8] was inactive.

Regarding `COc1cc(Cc2cnc(N)nc2N)ccc1OCc1ccc(NC(C)=O)cc1`, the growth inhibition in assay [1] was 0%; in assay [4], 98% (active). For the same compound, the inhibition was 9% in assay [2] and -6% in assay [3]. The outcome in assay [5], in assay [6], in assay [7] and in assay [8] was inactive.

In the case of `CN1CCN(CCCN(Cc2csc(-c3ccc(CNCc4ccccc4)cc3)n2)S(=O)(=O)c2ccccc2Cl)CC1`, the results for the growth inhibition in assay [1] and in assay [4] were 81% (active) and 93% (active), respectively. Besides, the inhibition was 13% in assay [2] and -5% in assay [3]. Also, the outcome in assay [5], in assay [6], in assay [7] and in assay [8] was inactive.

As for `Cc1ccc(Cn2ncc(N3C[C@@H](C)N[C@@H](C)C3)c(Cl)c2=O)cc1NC(=O)Nc1ccc(-c2ccccc2)cc1`, the growth inhibition in assay [1] is 29%; in assay [4] it was 100% (active). For the same compound, the inhibition is 51% (active) in assay [2] and -2% in assay [3]. Moreover, the outcome in assay [5], in assay [6], in assay [7] and in assay [8] was inactive.

`COc1ccccc1C1CC(c2ccc(Br)cc2)=NN1C(=O)c1ccccc1` (centres undefined): the growth inhibition in assay [1] is 59% (active); in assay [4] it was 85% (active). Moreover, the figures for the inhibition in assay [2] and in assay [3] were 12% and -6%, respectively. The outcome in assay [5], in assay [6], in assay [7] and in assay [8] was inactive.

For `OCCN1CCN(Cc2ccc(-c3cccc(-c4nc5ccccc5[nH]4)c3)cc2)CC1`, the growth inhibition in assay [1] was 16%; in assay [4], 96% (active). Further, the results for the inhibition in assay [2] and in assay [3] were 32% and 6%, respectively. The outcome in assay [5], in assay [6], in assay [7] and in assay [8] was inactive.

For `COCc1ccc(CN2CCC(C(=O)Nc3ccc(-c4nc5ccccc5[nH]4)cc3)CC2)o1`, the growth inhibition in assay [1] was 13%; in assay [4], 97% (active). The inhibition was 13% in assay [2] and -5% in assay [3]. For the same compound, the outcome in assay [5], in assay [6], in assay [7] and in assay [8] was inactive.

On to `N#CC(NC(=O)C=Cc1ccccc1)c1ccccc1` (centres undefined), for which the growth inhibition in assay [1] is 3%; in assay [4], 95% (active). The inhibition in assay [2] is 3%; in assay [3], -8%. Besides, the outcome in assay [5], in assay [6], in assay [7] and in assay [8] was inactive.

Regarding `CNC(=O)CNC(=O)COc1cccc2ccccc12`, the growth inhibition is -6% in assay [1] and 98% (active) in assay [4]. For the same compound, the results for the inhibition in assay [2] and in assay [3] were 3% and -8%, respectively. Also, the result in assay [5], in assay [6], in assay [7] and in assay [8] was inactive.

As to `Cc1ccc(/C=C/C(=O)NCCCCCN2CCCN(C(=O)Nc3ccc(Cl)c(Cl)c3)CC2)cc1`, the growth inhibition in assay [1] is 1%; in assay [4], 95% (active). The inhibition in assay [2] was 24%; in assay [3], 2%. Also, the outcome in assay [5], in assay [6], in assay [7] and in assay [8] was inactive.

On to `CC(=O)Nc1nc(C(=O)Nc2cccc(-c3cccc(-c4nc5c(C)cccc5[nH]4)c3)c2)cs1`, for which the growth inhibition in assay [1] was 94% (active); in assay [4] it was 101% (active). The inhibition was 28% in assay [2] and -2% in assay [3]. The result in assay [5], in assay [6], in assay [7] and in assay [8] was inactive.

For the compound `COC(=O)c1ccc(-c2ccc(-c3cccnc3)cc2C)cc1`, the figures for the growth inhibition in assay [1] and in assay [4] were 98% (active) and 100% (active), respectively. Moreover, the inhibition was 81% (active) in assay [2] and 3% in assay [3]. For the same compound, the result in assay [5], in assay [6], in assay [7] and in assay [8] was inactive.
